# Inconclusive results are not listed. Where a call stands in place of a potency, no number is given. The source made the active and inactive calls. Calls come from the whole dose curve; as a rule, active = well fitted curve in the direction sought with a large enough effect; inconclusive = small, poorly fitted or top-dose-only effect, or another doubt; inactive = no such curve, though single readings can be large; an effect the other way counts as inactive or inconclusive.
# Columns and labels:
# [1] = system: CRL-7250; assay: qHTS assay to identify novel small-molecules to repurpose for Merkel cell carcinoma treatment (AID 1296009); conditions: MCC and control cell lines, CellTiter-Glo viability, 72 h; series mostly up to 44.8 µM; note: nearly all actives have a fitted effect of over 60% in size
# In short: (§1)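 Cells were incubated with compound for 72 hr at 37 degree celsius before CellTiter-Glo addition. Luminescence was normalized with no-cell wells as full cytotoxicity and DMSO as baseline.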
# [2] = system: TAB165; assay: qHTS profiling for inhibitors of Plasmodium falciparum proliferation (AID 504749); note: nearly all actives have a fitted effect of over 60% in size; conditions: P. falciparum in erythrocytes, SYBR Green DNA, 72 h; series mostly up to 28.7 µM
# In short: (§2)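 Readout was DNA-dye fluorescence from lysed cultures, ex 485/em 535 nm. Parasitized red cells had grown 72 h with compound; data scaled between 0.29 uM artemisinin and DMSO wells and corrected using vehicle-only plates.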
# [3] = system: W2; assay: as above; conditions: P. falciparum in erythrocytes, SYBR Green DNA, 72 h; series mostly up to 28.7 µM
# In short: as §2
# [4] = system: HACAT; assay: qHTS assay to identify novel small-molecules to repurpose for Merkel cell carcinoma treatment (AID 1296009); conditions: MCC and control cell lines, CellTiter-Glo viability, 72 h; at 44.8 µM (top of the series) unless noted; note: nearly all actives have a fitted effect of over 60% in size
# In short: as §1
# [5] = system: MCC-13; assay: as above; conditions: MCC and control cell lines, CellTiter-Glo viability, 72 h; series mostly up to 46 µM
# In short: as §1
# [6] = system: MCC-26; assay: as above; conditions: MCC and control cell lines, CellTiter-Glo viability, 72 h; series mostly up to 46 µM
# In short: as §1
# [7] = system: MKL-1; assay: as above; conditions: MCC and control cell lines, CellTiter-Glo viability, 72 h; series mostly up to 46 µM
# In short: as §1
# [8] = system: MKL-2; assay: as above; conditions: MCC and control cell lines, CellTiter-Glo viability, 72 h; series mostly up to 46 µM
# In short: as §1
# [9] = system: NIH3T3; assay: as above; conditions: MCC and control cell lines, CellTiter-Glo viability, 72 h; at 44.8 µM (top of the series) unless noted
# In short: as §1
# [10] = system: UISO; assay: as above; conditions: MCC and control cell lines, CellTiter-Glo viability, 72 h; series mostly up to 46 µM
# In short: as §1
# [11] = system: WaGa; assay: as above; conditions: MCC and control cell lines, CellTiter-Glo viability, 72 h; series mostly up to 46 µM
# In short: as §1
# [12] = system: C33A; assay: Primary qHTS to identify gynecologic anti-cancer compounds using libraries of approved drugs and bioactive compounds (AID 1345084); conditions: Gynecologic cancer cell panel viability, ATPlite luminescence, 48 h; series mostly up to 57.5 µM; note: nearly all actives have a fitted effect of over 55% in size
# In short: (§3)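 48 h compound exposure at 37 C, 5% CO2; five-point qHTS. ATPlite luminescence readout of cell ATP.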
# [13] = system: CAOV3; assay: as above; conditions: Gynecologic cancer cell panel viability, ATPlite luminescence, 48 h; series mostly up to 57.5 µM
# In short: as §3
# [14] = system: CASKI; assay: as above; conditions: Gynecologic cancer cell panel viability, ATPlite luminescence, 48 h; series mostly up to 57.5 µM
# In short: as §3
# Potency is the fitted concentration of half-maximal effect.
compound,measurement,setting,value
Cc1ccnc2c1NC(=O)c1cccnc1N2C1CC1,outcome,[1],inactive
Cc1cccc(C)c1OCC(C)N (stereo unspecified),outcome,[1],inactive
CN1CCC(=C2c3ccccc3C=Cc3ccccc32)CC1,outcome,[1],inactive
CS(=O)(=O)CCNCc1ccc(-c2ccc3ncnc(Nc4ccc(OCc5cccc(F)c5)c(Cl)c4)c3c2)o1,outcome,[1],inactive
CO/N=C1\CN(c2nc3c(cc2F)c(=O)c(C(=O)O)cn3C2CC2)CC1CN (stereo unspecified),outcome,[1],inactive
CC1OC(C)OC(C)O1 (stereo unspecified),Potency,[2],inactive
same,Potency,[3],inactive
same,outcome,[4],inactive
same,Potency,[5],inactive
same,Potency,[6],inactive
same,Potency,[7],inactive
same,Potency,[8],inactive
same,outcome,[9],inactive
same,Potency,[10],inactive
same,Potency,[11],inactive
same,Potency,[12],inactive
same,Potency,[13],inactive
same,Potency,[14],inactive
CN(N=O)C(=O)N[C@@H]1[C@@H](O)[C@H](O)[C@@H](CO)O[C@@H]1O,outcome,[1],inactive
O=C1CCC(N2C(=O)c3ccccc3C2=O)C(=O)N1 (stereo unspecified),outcome,[1],inactive
O=c1[nH]c2ccccc2n1C1CCN(CCCC(c2ccc(F)cc2)c2ccc(F)cc2)CC1,Potency,[3],3.79 µM (active)
O=C(O)CCNC(=O)c1ccc(N=Nc2ccc(O)c(C(=O)O)c2)cc1,outcome,[1],inactive
Cc1[nH]cnc1CN1CCc2c(c3ccccc3n2C)C1=O,outcome,[1],inactive
C[C@H]1c2cccc(O)c2C(O)=C2C(=O)[C@]3(O)C(O)=C(C(N)=O)C(=O)[C@@H](N(C)C)[C@@H]3[C@@H](O)[C@@H]21,outcome,[1],inactive
CCCNC(=O)NS(=O)(=O)c1ccc(Cl)cc1,outcome,[1],inactive
CC12CC3CC(C)(C1)CC(N)(C3)C2,outcome,[1],inactive
CS(=O)(=O)OCCCCOS(C)(=O)=O,outcome,[1],inactive
O=NN(CCCl)C(=O)NCCCl,outcome,[1],inactive
COc1ccccc1OCC(O)COC(N)=O (stereo unspecified),outcome,[1],inactive
C[C@@H](NCCCc1cccc(C(F)(F)F)c1)c1cccc2ccccc12,outcome,[1],inactive
C=C(C)[C@H]1Cc2c(ccc3c2O[C@@H]2COc4cc(OC)c(OC)cc4[C@@H]2C3=O)O1,Potency,[2],inactive
same,Potency,[12],0.708 µM (active)
same,Potency,[14],1.26 µM (active)
CCN(CC)CCOC(=O)C1(C2CCCCC2)CCCCC1,outcome,[1],inactive
Cc1cccc(Nc2ccncc2S(=O)(=O)NC(=O)NC(C)C)c1,outcome,[1],inactive
O=NN(CCCl)C(=O)NC1CCCCC1,outcome,[1],inactive
CC(C(=O)O)c1cccc(C(=O)c2ccccc2)c1 (stereo unspecified),outcome,[1],inactive
CO[C@]12CC[C@@]3(C[C@@H]1[C@](C)(O)C(C)(C)C)[C@@H]1Cc4ccc(O)c5c4[C@@]3(CCN1CC1CC1)[C@H]2O5,Potency,[5],53.9 µM (active)
same,Potency,[8],34 µM (active)
same,Potency,[10],24.1 µM (active)
CC1=C(C(=O)O)N2C(=O)[C@@H](NC(=O)[C@H](N)c3ccc(O)cc3)[C@H]2SC1,outcome,[1],inactive
COc1cc(C(C)=O)ccc1OCCCN1CCC(c2noc3cc(F)ccc23)CC1,outcome,[1],inactive
O=C1NC(c2ccccc2)(c2ccccc2)C(=O)N1COP(=O)(O)O,outcome,[1],inactive
NC12CC3CC(CC(C3)C1)C2,outcome,[1],inactive
Cn1ccc2cc3c(cc21)CCN3C(=O)Nc1cccnc1,outcome,[1],inactive [at 17.4 µM]
C1N2CN3CN1CN(C2)C3,outcome,[1],inactive
CNS(=O)(=O)Cc1ccc2[nH]cc(CCN(C)C)c2c1,outcome,[1],inactive
CCN(CCO)CCCC(C)Nc1ccnc2cc(Cl)ccc12 (stereo unspecified),outcome,[1],inactive [at 4.96 µM]
CNCCc1ccccn1,outcome,[1],inactive
CC(S)C(=O)NCC(=O)O (stereo unspecified),outcome,[1],inactive
Nc1cc(-c2ccncc2)c[nH]c1=O,outcome,[1],inactive
CC(=O)Nc1nnc(S(N)(=O)=O)s1,outcome,[1],inactive
O=c1[nH]c2ccccc2n1CCCN1CCC(n2c(=O)[nH]c3cc(Cl)ccc32)CC1,Potency,[2],4.47 µM (active)
same,Potency,[3],6.75 µM (active)
same,outcome,[1],inactive
same,Potency,[5],inactive
same,Potency,[6],inactive
same,Potency,[7],inactive
same,Potency,[8],inactive
same,outcome,[9],inactive
same,Potency,[10],inactive
same,Potency,[11],inactive
same,Potency,[12],inactive
same,Potency,[13],inactive
same,Potency,[14],inactive
NCCCC(O)(P(=O)(O)O)P(=O)(O)O,outcome,[1],inactive
